The values that follow come from PubChem BioAssay (NCI).

Test systems include SR leukemia; OVCAR-8 ovarian; OVCAR-5 ovarian; OVCAR-4 ovarian; SK-OV-3 ovarian; IGROV1 ovarian; OVCAR-3 ovarian; HS 578T breast; NCI/ADR-RES ovarian; T-47D breast; BT-549 breast; MDA-MB-435 melanoma; SW-620 colon; MCF7 breast; HCT-116 colon; HCC-2998 colon; KM12 colon; RPMI-8226 leukemia.
Holding throughout (assay): NCI-60 one-dose screen, 48 h (100 = growth as untreated, 0 = no growth, -100 = all killed)
Common to all, as to conditions: 10 µM unless noted

This is part of a sample that, as a whole, favours compounds with a hit. Of some 83,000 tested, about 20% had one in any assay.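 Each cell line was grown in a 96-well plate and treated with one concentration of compound for 48 hours. Values below 10 were considered active.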 Values without a mark were called inactive. The source made the active and inactive calls.

As to `N#Cc1cnn2c(-c3ccc(Cl)cc3)nc(NC3CC3)nc12`, the growth with SR leukemia is 86.1%; with OVCAR-8 ovarian, 102%; in the test on OVCAR-5 ovarian, 93.9%; with OVCAR-4 ovarian, 87.2%; in the test on SK-OV-3 ovarian, 107%; in the test with IGROV1 ovarian, 89.4%. Further, the growth in the test with OVCAR-3 ovarian is 101%; in the test on HS 578T breast it was 101%; in the test with NCI/ADR-RES ovarian, 98.8%; with T-47D breast it was 82.4%; with BT-549 breast, 94.2%; in the test on MDA-MB-435 melanoma, 96.8%. Besides, the growth in the test on SW-620 colon was 103%; with MCF7 breast, 78%; in the test on HCT-116 colon, 93.8%; in the test with HCC-2998 colon it was 101%; with KM12 colon it was 98.2%.

Turning to `O=C1Nc2ccccc2SC1c1ccccc1Cl` (stereo not drawn), the growth in the test with SR leukemia was 10.4%; with RPMI-8226 leukemia, 75%; with OVCAR-5 ovarian it was 98.1%; with OVCAR-4 ovarian it was 80.4%; with SK-OV-3 ovarian, 114%; with IGROV1 ovarian, 101%. Besides, the growth with HS 578T breast was 80.4%; with NCI/ADR-RES ovarian, 101%; in the test on T-47D breast it was 92.9%; in the test with BT-549 breast, 82.9%; with MDA-MB-435 melanoma, -12.6% (active); in the test on SW-620 colon, 75.5%. Besides, the growth is 119% with MCF7 breast, 105% in the test with HCT-116 colon, 124% in the test on HCC-2998 colon and 53.7% with KM12 colon.

Take `CCOC(=O)c1cnn2c(-c3ccc(Cl)cc3)nc(NCc3ccccc3)nc12`: the growth in the test with SR leukemia was 44.5%; in the test on OVCAR-8 ovarian it was 30.5%; in the test on OVCAR-5 ovarian, 100%; in the test with OVCAR-4 ovarian it was 5.61% (active); in the test with SK-OV-3 ovarian, 112%; in the test on IGROV1 ovarian it was 64.8%. Also, the growth in the test with OVCAR-3 ovarian was 29.9%; in the test on HS 578T breast it was 79.5%; in the test with NCI/ADR-RES ovarian, 26.3%; with T-47D breast it was 43.3%; with BT-549 breast, 101%; in the test on MDA-MB-435 melanoma, 56.2%. The growth is 4.94% (active) in the test with SW-620 colon; 5.18% (active) with MCF7 breast; -15.5% (active) in the test with HCT-116 colon; 83.9% in the test with HCC-2998 colon; 54% in the test on KM12 colon.

As for `COc1ccc(OC)c(/C=C2\COc3ccc(O)cc3C2=O)c1`, the growth with SR leukemia was 11.8%; in the test with OVCAR-8 ovarian it was 100%; with OVCAR-5 ovarian, 98.7%; in the test on OVCAR-4 ovarian, 117%; in the test with SK-OV-3 ovarian, 102%; in the test on IGROV1 ovarian, 97.9%. Besides, the growth with OVCAR-3 ovarian was 102%; in the test on HS 578T breast, 95.6%; in the test on NCI/ADR-RES ovarian, 100%; with T-47D breast, 96.7%; in the test with BT-549 breast it was 93.5%; in the test with MDA-MB-435 melanoma it was 29.1%. For the same compound, the growth is 14.3% in the test on SW-620 colon; 19.7% in the test with MCF7 breast; 66.9% with HCT-116 colon; 112% in the test with HCC-2998 colon; 60.2% in the test on KM12 colon.

For the compound `Oc1[nH]c2ccccc2c1/C=c1/cc2c(c(-c3ccc(F)cc3)n1)=Nc1ccccc1-2`, the growth in the test with SR leukemia is 10%; in the test on RPMI-8226 leukemia it was -40.5% (active); with OVCAR-5 ovarian, 0.0696% (active); in the test on SK-OV-3 ovarian, -7.93% (active); in the test on IGROV1 ovarian, -7.94% (active); with OVCAR-3 ovarian, -77% (active). The growth in the test with HS 578T breast is -7.82% (active); in the test with NCI/ADR-RES ovarian, -18.7% (active); with T-47D breast it was -37.1% (active); with BT-549 breast it was -31.3% (active); in the test on MDA-MB-435 melanoma, -30.4% (active); in the test with MCF7 breast, -62.4% (active). The values for the growth in the test on HCT-116 colon, with HCC-2998 colon and in the test on KM12 colon were -61.3% (active), -63.7% (active) and 14.6%, respectively.

Regarding `CCN(CC)CCOc1ccc(/C(=C(\C)c2ccc(OC)c(F)c2)c2ccc(Cl)cc2)cc1`, the growth in the test on SR leukemia was 29.8%; in the test on OVCAR-8 ovarian, 76.7%; in the test with OVCAR-5 ovarian it was 72.9%; in the test with OVCAR-4 ovarian, 73.1%; in the test with SK-OV-3 ovarian, 91.1%; with IGROV1 ovarian, 72.2%. Also, the growth in the test on OVCAR-3 ovarian is 89%; in the test with HS 578T breast it was 70%; in the test on NCI/ADR-RES ovarian, 82.3%; in the test on T-47D breast, 89.7%; in the test on BT-549 breast, 89%; in the test with MDA-MB-435 melanoma, 60.3%. The growth in the test with SW-620 colon was 63.2%; in the test with MCF7 breast, 70.3%; in the test on HCT-116 colon it was 46.4%; in the test with HCC-2998 colon, 78.6%; in the test on KM12 colon, 19.1%.

For the compound `Cn1cc(-c2ccc3ncc(-c4ccc(CC(=O)Nc5cc(C(C)(C)C)nn5C)cc4)cc3c2)cn1`, the growth with SR leukemia was 11.6% [30 µM]; in the test on OVCAR-8 ovarian it was 3.22% [30 µM] (active); with OVCAR-5 ovarian it was 46.2% [30 µM]; in the test on OVCAR-4 ovarian, -21.8% [30 µM] (active); in the test on SK-OV-3 ovarian, 12.6% [30 µM]; in the test with IGROV1 ovarian, 7.76% [30 µM] (active). Besides, the growth is 7.38% [30 µM] (active) in the test with OVCAR-3 ovarian; 27.8% [30 µM] with HS 578T breast; -8.5% [30 µM] (active) with NCI/ADR-RES ovarian; -3.95% [30 µM] (active) in the test with T-47D breast; -2.02% [30 µM] (active) in the test with BT-549 breast; 2.73% [30 µM] (active) in the test with MDA-MB-435 melanoma. The growth with SW-620 colon is 22.2% [30 µM]; in the test on MCF7 breast it was 2.17% [30 µM] (active); in the test on HCT-116 colon it was 20.4% [30 µM]; with HCC-2998 colon, 29.6% [30 µM]; in the test with KM12 colon, -40.1% [30 µM] (active).

Take `COc1ccc(Cn2cnc3cc(C(=O)Nc4cccc5ccccc45)ccc32)c(OC)c1`: the growth was -17% [30 µM] (active) in the test on SR leukemia; 14.7% [30 µM] in the test on OVCAR-8 ovarian; 16.3% [30 µM] in the test on OVCAR-5 ovarian; 44.4% [30 µM] in the test with OVCAR-4 ovarian; 31% [30 µM] in the test on SK-OV-3 ovarian; 14.7% [30 µM] in the test with IGROV1 ovarian. In addition, the growth in the test with OVCAR-3 ovarian is -17.8% [30 µM] (active); with HS 578T breast, 29.8% [30 µM]; with NCI/ADR-RES ovarian, 3.4% [30 µM] (active); in the test on T-47D breast, 59.8% [30 µM]; in the test on BT-549 breast it was 30.8% [30 µM]; with MDA-MB-435 melanoma it was -44.5% [30 µM] (active). Moreover, the growth in the test with SW-620 colon was 22.7% [30 µM]; in the test on MCF7 breast, 11.8% [30 µM]; with HCT-116 colon, 10.3% [30 µM]; with HCC-2998 colon, 6.79% [30 µM] (active); in the test on KM12 colon it was 2.44% [30 µM] (active).
